Here are results for eight compounds from PubChem BioAssay (NCI).

Some test systems named below: DU-145 prostate; K-562 leukemia; MALME-3M melanoma; MDA-MB-231 breast; RXF 393 renal; SF-268 CNS; SF-295 CNS; SF-539 CNS; UACC-257 melanoma; M14 melanoma; HCT-15 colon; HT29 colon; SNB-75 CNS; SNB-19 CNS; U251 CNS; PC-3 prostate; SK-MEL-5 melanoma; UACC-62 melanoma; LOX IMVI melanoma; SK-MEL-28 melanoma.
Common to all, as to assay: NCI-60 one-dose screen, 48 h (100 = growth as untreated, 0 = no growth, -100 = all killed)
Common to all, as to conditions: 10 µM unless noted

Compounds without any hit were thinned out: in the full panel of roughly 83,000, 20% have a hit.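 Negative percent growth values reflect cell death: -40 means 40% of the cells present at the start died, and -100 means all died.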 Values without a mark were called inactive. Active and inactive are the calls of the source. The calls were made as follows: active = growth percent below 10; inactive = the rest.

`O=C(N/N=C/c1ccc(-c2cccc([N+](=O)[O-])c2)s1)c1[nH]c2ccc(Br)cc2c1-c1ccccc1`: the growth in the assay on DU-145 prostate is 106%; with K-562 leukemia, 92.7%; in the assay with MALME-3M melanoma, 86.1%; in the assay with MDA-MB-231 breast it was 74.6%; in the assay with RXF 393 renal it was 90.8%; in the assay with SF-268 CNS it was 92.7%. Moreover, the growth was 103% with SF-295 CNS; 96.6% in the assay on SF-539 CNS; 85.6% in the assay with UACC-257 melanoma; 75.2% with M14 melanoma; 84.9% in the assay on HCT-15 colon; 109% in the assay on HT29 colon. Besides, the growth with SNB-75 CNS is 86.8%; in the assay with SNB-19 CNS, 56.1%; with U251 CNS it was 73.4%; in the assay with PC-3 prostate, 85.7%; with SK-MEL-5 melanoma it was 93.8%; with UACC-62 melanoma, 70.5%. The growth was 85.8% in the assay on LOX IMVI melanoma and 87.6% in the assay on SK-MEL-28 melanoma.

With `N#Cc1c(NC(=O)N2CCOCC2)n(-c2ccc(OC(F)(F)F)cc2)c2cc(F)ccc12`, the growth is 100% in the assay with DU-145 prostate; 8.91% (active) in the assay with K-562 leukemia; 94.5% with MALME-3M melanoma; 73.7% in the assay on MDA-MB-231 breast; 95.2% in the assay with RXF 393 renal; 114% with SF-268 CNS. Besides, the growth is 87.7% in the assay with SF-295 CNS; 87.7% in the assay on SF-539 CNS; 102% in the assay on UACC-257 melanoma; 96.7% in the assay on M14 melanoma; 95.5% with HCT-15 colon; 90% in the assay with HT29 colon. Also, the growth in the assay with SNB-75 CNS is 140%; in the assay with SNB-19 CNS, 117%; in the assay on U251 CNS it was 98.8%; in the assay with PC-3 prostate, 83.9%; with SK-MEL-5 melanoma it was 82.4%; with UACC-62 melanoma it was 73.2%. For the same compound, the values for the growth with LOX IMVI melanoma and in the assay with SK-MEL-28 melanoma were 102% and 89.5%, respectively.

In the case of `Nc1nc2cc(-c3ccc4ncnc(NCc5ccccc5)c4c3)ccc2o1`, the growth was 15.9% with DU-145 prostate; 25.9% in the assay with K-562 leukemia; -23.8% (active) in the assay with MALME-3M melanoma; -48.8% (active) with MDA-MB-231 breast; -75.6% (active) in the assay on RXF 393 renal; 25% in the assay with SF-268 CNS. Further, the growth in the assay with SF-295 CNS is -42.3% (active); in the assay on SF-539 CNS it was -86.5% (active); with UACC-257 melanoma, 68.4%; in the assay with M14 melanoma it was 22.4%; in the assay with HCT-15 colon it was 14.1%; in the assay with HT29 colon it was 37.2%. Besides, the growth in the assay on SNB-75 CNS is -83.9% (active); in the assay on SNB-19 CNS, 23%; in the assay with U251 CNS, 9.55% (active); in the assay on PC-3 prostate, 25.2%; with SK-MEL-5 melanoma it was 0.196% (active); in the assay with UACC-62 melanoma, 77.1%. Further, the growth is -86.1% (active) with LOX IMVI melanoma and 10.7% with SK-MEL-28 melanoma.

In the case of `N#CC1=C(c2ccco2)Nc2c(c(-c3ccccc3)nn2-c2ccccc2)C12C(=O)Nc1ccc(Cl)cc12` (stereo not given), the growth in the assay on DU-145 prostate is 42.3%; in the assay with K-562 leukemia, 9.86% (active); with MALME-3M melanoma, 22.3%; in the assay on MDA-MB-231 breast it was -4.25% (active); with RXF 393 renal, 57.9%; in the assay on SF-268 CNS, 11%. In addition, the growth is 6.91% (active) in the assay on SF-295 CNS; -30.3% (active) in the assay on SF-539 CNS; 56.4% in the assay on UACC-257 melanoma; 22.4% with M14 melanoma; 30.4% in the assay on HCT-15 colon; 41.9% in the assay on HT29 colon. In addition, the growth in the assay with SNB-75 CNS is -56.4% (active); in the assay with SNB-19 CNS, 3.22% (active); in the assay on U251 CNS it was -21.7% (active); with PC-3 prostate, -41% (active); with SK-MEL-5 melanoma, 50.4%; in the assay with UACC-62 melanoma it was 37.4%. The growth in the assay with LOX IMVI melanoma was 2.55% (active); in the assay with SK-MEL-28 melanoma, 45.6%.

Consider `O=Cc1cncc(-c2ccc3ncnc(N4CCc5cc(F)c(Cl)cc54)c3c2)c1`, for which the growth in the assay on DU-145 prostate was 22.5%; in the assay on K-562 leukemia, 35.5%; in the assay on MALME-3M melanoma, 23.7%; in the assay on MDA-MB-231 breast, 28.2%; in the assay on RXF 393 renal, -7.23% (active); in the assay on SF-268 CNS, 42.1%. The growth was 19.2% with SF-295 CNS; 25.8% in the assay on SF-539 CNS; 59.1% in the assay with UACC-257 melanoma; 48.6% with M14 melanoma; 18.7% in the assay with HCT-15 colon; 56.6% with HT29 colon. For the same compound, the growth was -12.6% (active) in the assay with SNB-75 CNS; 49.5% in the assay with SNB-19 CNS; 48.5% with U251 CNS; 23.6% in the assay with PC-3 prostate; 19.5% with SK-MEL-5 melanoma; 13.4% in the assay with UACC-62 melanoma. Besides, the growth in the assay with LOX IMVI melanoma is 20.8%; in the assay on SK-MEL-28 melanoma it was 44.2%.

`COc1cc(CNC(=O)C[C@H](C)CCC=C(C)C)ccc1OCc1cn(-c2ccc(Cl)cc2Cl)nn1`: the growth was 90.5% in the assay on DU-145 prostate; 81.4% in the assay with K-562 leukemia; 79.3% in the assay on MALME-3M melanoma; 59.7% in the assay with MDA-MB-231 breast; 14.1% in the assay with RXF 393 renal; 52.3% in the assay with SF-268 CNS. Moreover, the growth is 41.8% in the assay on SF-295 CNS; 66.9% in the assay with SF-539 CNS; 92% in the assay with UACC-257 melanoma; 102% in the assay on M14 melanoma; 79.6% in the assay on HCT-15 colon; 82.3% in the assay on HT29 colon. Also, the growth with SNB-75 CNS was 7.99% (active); with SNB-19 CNS, 50%; in the assay with U251 CNS, 54.4%; in the assay on PC-3 prostate, 85%; with SK-MEL-5 melanoma it was 60.4%; with UACC-62 melanoma it was 65.6%. Also, the figures for the growth in the assay on LOX IMVI melanoma and with SK-MEL-28 melanoma were 80.7% and 96.3%, respectively.

As for `COc1ccc2c(c1)C(Sc1ccc(F)cc1)c1c(nc(N)c(C#N)c1N)O2` (stereo not given), the growth is 99.5% in the assay on DU-145 prostate; 63.5% in the assay on K-562 leukemia; 88.3% in the assay with MALME-3M melanoma; 80.1% with MDA-MB-231 breast; 69.2% in the assay on RXF 393 renal; 85% with SF-268 CNS. In addition, the growth in the assay with SF-295 CNS was 92.8%; in the assay with SF-539 CNS, 90.5%; in the assay with UACC-257 melanoma, 104%; with M14 melanoma, 84.9%; with HCT-15 colon it was 80.6%; with HT29 colon, 94.3%. In addition, the growth in the assay with SNB-75 CNS was 66.5%; in the assay with SNB-19 CNS, 79.7%; with U251 CNS, 82%; in the assay with PC-3 prostate, 55.1%; with SK-MEL-5 melanoma it was 91.2%; in the assay on UACC-62 melanoma, 74.1%. Moreover, the growth was 60.9% with LOX IMVI melanoma and 112% in the assay with SK-MEL-28 melanoma.

Consider `CCCCN1C(=O)/C(=C\C(=O)c2cc3ccccc3oc2=O)c2ccccc21`, for which the growth with DU-145 prostate is 85.8%; with K-562 leukemia it was -36.9% (active); in the assay on MALME-3M melanoma it was 69%; in the assay on MDA-MB-231 breast, 48.2%; in the assay on RXF 393 renal, 60.1%; in the assay on SF-268 CNS, 87.5%. Moreover, the growth in the assay on SF-295 CNS is 101%; in the assay on SF-539 CNS, 80.2%; with UACC-257 melanoma, 105%; in the assay with M14 melanoma, 53.5%; with HCT-15 colon, 2.32% (active); in the assay on HT29 colon, 71.2%. Besides, the growth in the assay with SNB-75 CNS is 61.6%; with SNB-19 CNS, 91.3%; in the assay on U251 CNS, 88.2%; in the assay on PC-3 prostate, 83.3%; in the assay with SK-MEL-5 melanoma, 84.5%; in the assay on UACC-62 melanoma, 65.8%. Also, the growth in the assay on LOX IMVI melanoma is 57%; with SK-MEL-28 melanoma it was 52.2%.
